Assay [1] concerns the target Lysosomal acid glucosylceramidase (Homo sapiens) (UniProt P04062). Nature of the assay: Glucocerebrosidase-p2 (AID 348; in the data active = potency below about 10 µM; note: potency is the fitted concentration of half-maximal effect). The settings on record: purified GBA, blue fluorogenic substrate, 40 min. An outline of the steps: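 Normal human glucocerebrosidase (0.2 nM) with blue fluorogenic substrate (80 uM final) in citrate/phosphate pH 5.9 with 10mM sodium taurocholate, 0.01% tween-20; 40 min RT, NaOH/glycine stop; fluorescence Ex 365/Em 440; AC50 from a titration from 0.6 nM upwards.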

Assay [2] is described as follows: AP1 Signaling Pathway (AID 357; active = well fitted curve in either direction with a large enough effect, not every such curve was filed as active;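 note: ME-180 reporter cells stimulated with EGF at its EC50 level; % is set by controls: 0 for no effect and ±100 for the full control effect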). The settings on record: ME-180 AP-1-bla reporter, EGF-induced, beta-lactamase ratio, 5 h; at 7.69 µM (top of the series) unless noted. Put shortly: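 First, ME-180 AP-1-bla cells were cultured overnight at 37 °C in low-serum Opti-MEM. Next, titrated compounds with EC50 EGF were incubated 5 hours. Finally, CCF4 was added for 2.5 hours and the 460/530 nm ratio recorded.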

Assay [3] addresses Cytochrome P450 1A2 (Homo sapiens) (UniProt P05177). As to the kind of experiment: p450-cyp1a2 (AID 410; calls by dose curve; note: potency is the fitted concentration of half-maximal effect). The settings on record: recombinant CYP1A2, luciferin-ME demethylation, luminescence; series mostly up to 57 µM. Put shortly: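 20nM CYP1A2, 100uM Luciferin-ME (=Km), 100mM KPO4; cpd 10 min RT; +NADPH regen, 60 min RT; stop/detect 20 min; luminescence. Normalized to furafylline 57 uM = full inhibition.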

The nature of assay [4]: Stat Signaling Pathway (AID 446; active = well fitted curve in either direction with a large enough effect, not every such curve was filed as active;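 note: ME-180 cervical cancer cells given 40 pM IL-6 alongside compound; SIE-controlled beta-lactamase reporter measured as 460/530 nm FRET emission ratio; % is set by controls: 0 for no effect and ±100 for the full control effect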). The settings on record: ME-180 (cervical carcinoma) SIE beta-lactamase reporter, IL-6 stimulated, 5 h; at 7.69 µM (top of the series) unless noted. Put shortly:
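Normalization used AC90 stimulation (300 pM IL-6) and AC90 inhibition (125 nM pan-JAK inhibitor at 40 pM IL-6). The underlying signal is SIE-driven beta-lactamase in ME-180 cells after 5 h IL-6 exposure with compound.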

Assay [5] addresses Glucocorticoid receptor (Homo sapiens) (UniProt P04150). As to the kind of experiment: GR-GFP Redistribution (AID 450;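 active = compounds whose dose series gives a full or clear partial fitted curve of increased nuclear translocation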; note: potency is the fitted concentration of half-maximal effect). The settings on record: U2OS GR-GFP nuclear translocation, laser cytometry, 2 h.
Assay [6] has the same target. Nature of the assay: GR-EFC Redistribution (AID 451; calls by dose curve; note: potency is the fitted concentration of half-maximal effect). The settings on record: CHO-K1 GR-EFC translocation, beta-gal luminescence, 2 h. An outline of the steps: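 Translocation of GR-ED fusion to nuclear EA restores b-gal, read by luminescence after 1 h room-temperature detection. Engineered CHO-K1 biosensor cells, 1,000/well, exposed 2 h at 37 C to titrations up to 46 uM final.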

Assay [7] addresses Mitogen-activated protein kinase 10 (Mus musculus) (UniProt Q61831). As to the kind of experiment: JNK3 AlphaScreen Assay (AID 530; active = well fitted curve in either direction with a large enough effect, not every such curve was filed as active;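 note: kinase came from lysate of stimulated human HepG2 cells; signal reports phosphorylation of biotinylated GST-cJun 1-79 at Ser73 with 10 µM ATP; % is set by controls: 0 for no effect and ±100 for the full control effect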). The settings on record: JNK3 lysate, c-Jun phosphorylation; series mostly up to 57.1 µM. An outline of the steps:
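Kinase buffer: 20 mM Tris-HCl pH 7.6, 10 mM MgCl2, 1 mM DTT, 0.1 mM Na3VO4, 0.01% Tween-20; ATP 10 uM. Substrate biotin-GST-cJun(1-79), enzyme from activated HepG2 lysates. Detection by Ser73 phospho-antibody AlphaScreen.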

Assay [8] has as its target 3',5'-cyclic-AMP phosphodiesterase 4B (Homo sapiens) (UniProt Q07343). Nature of the assay: qHTS Assay for Inhibitors of PDE-IV (AID 607; active = well fitted activation curve with a large enough effect in the main read-out, with a control signal flat, not every such curve was filed as active; note: % of control where 0% means no effect). The settings on record: HEK293 ACTOne CNG channel cells, membrane potential fluorescence; series mostly up to 22.9 µM. Put shortly: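 HEK293 ACTOne cells with CNG channel (1000/well), endogenous PDE4; membrane potential dye, compounds up to 22.9 uM final. Fluorescence Ex 535/Em 590; RO 20-1724 (100 uM final) as reference.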
(In general: qHTS replaces the single test concentration by a dilution series.)

Assay [9] addresses Dual specificity protein kinase CLK4 (Homo sapiens) (UniProt Q9HAZ1). Nature of the assay: qHTS Assay for Inhibitors of CDC-like Kinase 4 (Kinase-Glo Assay) (AID 1770). Note: nearly all actives have a fitted effect of over 65% in size. Note: potency is the fitted concentration of half-maximal effect. The settings on record: recombinant Clk4, Kinase-Glo ATP depletion luminescence; series mostly up to 66.7 µM. An outline of the steps: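 Clk4 25 nM, RS peptide 100 uM, ATP 1 uM, pH 7.5 Tris, 10 mM MgCl2, 2.5 mM DTT; 4.5 h RT; ATP depletion read by Kinase-Glo luminescence.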

Assay [10] shares this target. As to the kind of experiment: qHTS Assay for Inhibitors of CDC-like Kinase 4 (ADP-Glo Assay) (AID 1771). Note: nearly all actives have a fitted effect of over 70% in size. Note: potency is the fitted concentration of half-maximal effect. The settings on record: recombinant CLK4, ADP-Glo luminescence; series mostly up to 80 µM. An outline of the steps:
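25 nM Clk4, 100 uM RS peptide, 1 uM ATP (final); 2 mM MgCl2, 0.5 mM EGTA, 2.5 mM DTT, 0.01% Triton X-100; 1 hr RT. ADP-Glo readout: ATP depletion 45 min, conversion/luciferase 30 min, luminescence.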

Assay [11] has the same target. As to the kind of experiment: qHTS Assay for Inhibitors of CDC-like Kinase 4 (ADP-FP Assay) (AID 1795). Note: nearly all actives have a fitted effect of over 60% in size. Note: potency is the fitted concentration of half-maximal effect. The settings on record: Transcreener ADP fluorescence polarization; series mostly up to 50 µM. Put shortly:
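Kinase activity was followed as ADP output, converted from fluorescence polarization with a calibration curve. Reactions ran one hour at low ATP (1 uM) with RS peptide substrate.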

Assay [12] has as its target Ubiquitin carboxyl-terminal hydrolase 1 (Homo sapiens) (UniProt O94782). Nature of the assay: Inhibitors of USP1/UAF1: Pilot qHTS (AID 504865).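 Note: rhodamine fluorescence freed from ubiquitin-rhodamine substrate followed over time; top concentration of the series differs between compounds; % is set by controls: 0 for no effect and ±100 for the full control effect; nearly all actives have a fitted effect of over 35% in size.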 The settings on record: purified USP1/UAF1, Ub-rhodamine cleavage fluorescence; series mostly up to 54.9 µM. Put shortly: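 Enzyme-free wells gave the negative control, while test wells held 1nM USP1/UAF1 preincubated with compound for 15 min at room temperature. Ub-Rho at 150nM final started the reaction, and fluorescence at 480/540 nm was recorded kinetically.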

A short description of assay [13]: Primary qHTS for small molecule stabilizers of the endoplasmic reticulum resident proteome: Secreted ER Calcium Modulated Protein (SERCaMP) assay (AID 1508630). Note: % is set by controls: 0 for no effect and ±100 for the full control effect. The settings on record: SH-SY5Y GLuc-SERCaMP (Gaussia luciferase released on ER calcium loss) secretion, thapsigargin, luminescence; series mostly up to 38.4 µM. An outline of the steps:
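The SH-SY5Y reporter protocol was run at 3 concentrations up to 38.3 uM (primary) or 11 concentrations (follow-up): 16 h compound, 100 nM thapsigargin for 4 h, then extracellular luciferase luminescence.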

The target in assay [14] is Cytochrome P450 2C9 (Homo sapiens) (UniProt P11712). Nature of the assay: qHTS Assay for Inhibitors and Substrates of Cytochrome P450 2C9 (AID 883). Note: nearly all actives have a fitted effect of over 60% in size. Note: potency is the fitted concentration of half-maximal effect. The settings on record: recombinant CYP2C9, luciferin-H luminescence, 60 min; series mostly up to 57.1 µM. An outline of the steps: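 Luminescent read-out of deoxyluciferin hydroxylation, normalized to 57uM sulphaphenazole (AC100). Reaction: 10nM enzyme, 100uM Luciferin-H (equal to KM), 25mM KPO4, 10 min compound preincubation, then 60 min with NADPH regeneration, both at 37C.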

Assay [15] is described as follows: NFAT Signaling Pathway (AID 444; active = well fitted curve in either direction with a large enough effect, not every such curve was filed as active). The settings on record: Jurkat NFAT-bla M1, carbachol, beta-lactamase ratio, 5 h; at 7.69 µM (top of the series) unless noted. An outline of the steps: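 Read-out: CCF4 FRET ratio (460 nm/530 nm) after 1 h RT dye loading, used for %activity and AC50 from titration series. Cells: Jurkat NFAT-β-lactamase/M1 line, treated with compound plus 1 uM carbachol for 5 h, 37 °C.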

For assay [16], the target named is Cytochrome P450 3A4 (Homo sapiens) (UniProt P08684). Nature of the assay: qHTS Assay for Activators of Cytochrome P450 3A4 (AID 885). Note: nearly all actives have a fitted effect of over 65% in size. The settings on record: recombinant CYP3A4, Luciferin-PPXE luminescence, 60 min; series mostly up to 57.1 µM. An outline of the steps:
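Human CYP3A4 dealkylates Luciferin-PPXE to luciferin, which luciferase detection converts to light. Substrate was at its KM (25uM), buffer 200mM KPO4, reaction 60 min at RT.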

Assay [17] shares this target. As to the kind of experiment: qHTS Assay for Inhibitors and Substrates of Cytochrome P450 3A4 (AID 884). Note: % is set by controls: 0 for no effect and ±100 for the full control effect; nearly all actives have a fitted effect of over 50% in size. The settings on record: recombinant CYP3A4, Luciferin-PPXE luminescence; series mostly up to 57.1 µM. Put shortly:
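Luminescent readout of luciferin produced by CYP3A4 (20 nM) dealkylation of Luciferin-PPXE, 25 uM (its KM). NADPH-driven reaction ran 60 min at RT after 10 min compound preincubation; data scaled to 57 uM ketoconazole as 100% inhibition.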

The target of assay [18] is Cytochrome P450 2C19 (Homo sapiens) (UniProt P33261). As to the kind of experiment: qHTS Assay for Inhibitors and Substrates of Cytochrome P450 2C19 (AID 899). Note: potency is the fitted concentration of half-maximal effect; nearly all actives have a fitted effect of over 60% in size. The settings on record: recombinant CYP2C19, luciferin-H EGE luminescence; series mostly up to 57.1 µM. An outline of the steps: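 Luminescence readout of luciferin formed from 10uM Luciferin-H EGE (KM level) by 5 nM CYP2C19 in 50mM KPO4. 60 min NADPH-driven reaction at 37C after 10 min compound preincubation; data scaled to 57uM ketoconazole inhibition.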

Structures are written as SMILES. A number with no mark means an inactive call. Records with an inconclusive call do not appear. Activity calls are given as the source filed them. Unless noted, calls come from the whole dose curve; as a rule, active = well fitted curve in the direction sought with a large enough effect; inconclusive = small, poorly fitted or top-dose-only effect, or another doubt; inactive = no such curve, though single readings can be large; an effect the other way counts as inactive or inconclusive. A value given as a limit tells only on which side of the number the result lay.

Chain of Lysosomal acid glucosylceramidase (Homo sapiens) (P04062 whole entry, looked up): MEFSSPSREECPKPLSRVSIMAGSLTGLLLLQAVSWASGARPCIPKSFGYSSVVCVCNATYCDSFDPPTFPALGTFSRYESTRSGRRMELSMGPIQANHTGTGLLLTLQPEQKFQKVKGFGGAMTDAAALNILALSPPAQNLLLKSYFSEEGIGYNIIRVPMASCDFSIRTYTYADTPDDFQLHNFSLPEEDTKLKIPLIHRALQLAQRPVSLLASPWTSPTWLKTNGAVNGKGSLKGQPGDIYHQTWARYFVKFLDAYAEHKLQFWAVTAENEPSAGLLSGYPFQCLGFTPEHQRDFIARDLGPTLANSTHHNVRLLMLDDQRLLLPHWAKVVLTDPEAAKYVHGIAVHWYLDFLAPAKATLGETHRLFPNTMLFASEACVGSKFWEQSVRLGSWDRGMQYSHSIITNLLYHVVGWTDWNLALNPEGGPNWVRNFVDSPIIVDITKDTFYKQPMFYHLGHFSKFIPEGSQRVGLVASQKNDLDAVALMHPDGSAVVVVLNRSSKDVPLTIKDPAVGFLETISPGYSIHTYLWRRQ
Chain of Cytochrome P450 1A2 (Homo sapiens) (P05177 whole entry, looked up): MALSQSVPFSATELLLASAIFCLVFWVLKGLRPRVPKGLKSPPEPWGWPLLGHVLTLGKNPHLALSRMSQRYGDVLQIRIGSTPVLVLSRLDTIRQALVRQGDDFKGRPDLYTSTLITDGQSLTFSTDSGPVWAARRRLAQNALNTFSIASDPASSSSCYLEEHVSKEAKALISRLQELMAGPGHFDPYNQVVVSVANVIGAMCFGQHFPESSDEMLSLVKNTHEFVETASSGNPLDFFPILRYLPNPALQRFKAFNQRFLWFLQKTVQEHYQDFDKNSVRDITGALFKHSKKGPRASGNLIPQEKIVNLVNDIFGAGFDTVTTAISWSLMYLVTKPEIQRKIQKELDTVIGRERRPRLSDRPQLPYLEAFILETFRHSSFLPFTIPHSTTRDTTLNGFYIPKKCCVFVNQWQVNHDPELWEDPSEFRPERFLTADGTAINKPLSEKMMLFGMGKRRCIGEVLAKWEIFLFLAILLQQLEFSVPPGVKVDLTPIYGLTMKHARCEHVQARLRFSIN
Chain of Ubiquitin carboxyl-terminal hydrolase 1 (Homo sapiens) (O94782 whole entry, looked up): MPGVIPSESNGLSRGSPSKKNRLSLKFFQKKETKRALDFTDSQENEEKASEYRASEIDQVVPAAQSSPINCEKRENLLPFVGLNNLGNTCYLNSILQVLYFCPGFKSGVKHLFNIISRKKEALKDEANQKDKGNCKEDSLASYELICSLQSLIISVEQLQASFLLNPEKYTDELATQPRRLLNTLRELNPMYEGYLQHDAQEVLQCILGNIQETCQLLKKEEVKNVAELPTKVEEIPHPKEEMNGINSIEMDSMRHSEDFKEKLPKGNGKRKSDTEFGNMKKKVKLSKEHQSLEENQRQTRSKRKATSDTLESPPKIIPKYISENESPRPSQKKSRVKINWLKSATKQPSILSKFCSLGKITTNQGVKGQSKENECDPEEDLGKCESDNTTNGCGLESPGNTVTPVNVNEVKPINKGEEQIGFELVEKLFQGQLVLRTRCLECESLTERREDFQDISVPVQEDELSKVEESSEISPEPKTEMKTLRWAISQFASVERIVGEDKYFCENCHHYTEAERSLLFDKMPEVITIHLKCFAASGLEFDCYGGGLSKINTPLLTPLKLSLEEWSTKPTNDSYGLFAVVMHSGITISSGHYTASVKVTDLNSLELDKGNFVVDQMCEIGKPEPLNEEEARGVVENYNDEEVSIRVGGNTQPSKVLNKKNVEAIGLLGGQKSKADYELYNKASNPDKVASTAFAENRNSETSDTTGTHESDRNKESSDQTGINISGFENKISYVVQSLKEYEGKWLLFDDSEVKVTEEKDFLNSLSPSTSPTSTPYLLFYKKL
Chain of Dual specificity protein kinase CLK4 (Homo sapiens) (Q9HAZ1 whole entry, looked up): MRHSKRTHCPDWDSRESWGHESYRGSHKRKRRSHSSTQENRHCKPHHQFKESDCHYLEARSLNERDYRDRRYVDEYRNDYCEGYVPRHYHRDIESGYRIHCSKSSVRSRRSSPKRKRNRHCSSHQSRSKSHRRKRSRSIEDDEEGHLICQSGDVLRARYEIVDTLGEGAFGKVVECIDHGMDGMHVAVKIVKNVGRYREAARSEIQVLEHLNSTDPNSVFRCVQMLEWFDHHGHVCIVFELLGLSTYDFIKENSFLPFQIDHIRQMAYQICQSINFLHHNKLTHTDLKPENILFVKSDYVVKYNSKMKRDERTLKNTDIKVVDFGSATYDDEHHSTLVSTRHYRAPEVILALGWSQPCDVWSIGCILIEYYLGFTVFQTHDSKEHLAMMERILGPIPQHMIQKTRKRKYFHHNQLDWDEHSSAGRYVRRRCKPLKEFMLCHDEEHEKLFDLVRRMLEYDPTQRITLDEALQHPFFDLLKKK
Chain of Glucocorticoid receptor (Homo sapiens) (P04150 whole entry, looked up, the tested form may be a part): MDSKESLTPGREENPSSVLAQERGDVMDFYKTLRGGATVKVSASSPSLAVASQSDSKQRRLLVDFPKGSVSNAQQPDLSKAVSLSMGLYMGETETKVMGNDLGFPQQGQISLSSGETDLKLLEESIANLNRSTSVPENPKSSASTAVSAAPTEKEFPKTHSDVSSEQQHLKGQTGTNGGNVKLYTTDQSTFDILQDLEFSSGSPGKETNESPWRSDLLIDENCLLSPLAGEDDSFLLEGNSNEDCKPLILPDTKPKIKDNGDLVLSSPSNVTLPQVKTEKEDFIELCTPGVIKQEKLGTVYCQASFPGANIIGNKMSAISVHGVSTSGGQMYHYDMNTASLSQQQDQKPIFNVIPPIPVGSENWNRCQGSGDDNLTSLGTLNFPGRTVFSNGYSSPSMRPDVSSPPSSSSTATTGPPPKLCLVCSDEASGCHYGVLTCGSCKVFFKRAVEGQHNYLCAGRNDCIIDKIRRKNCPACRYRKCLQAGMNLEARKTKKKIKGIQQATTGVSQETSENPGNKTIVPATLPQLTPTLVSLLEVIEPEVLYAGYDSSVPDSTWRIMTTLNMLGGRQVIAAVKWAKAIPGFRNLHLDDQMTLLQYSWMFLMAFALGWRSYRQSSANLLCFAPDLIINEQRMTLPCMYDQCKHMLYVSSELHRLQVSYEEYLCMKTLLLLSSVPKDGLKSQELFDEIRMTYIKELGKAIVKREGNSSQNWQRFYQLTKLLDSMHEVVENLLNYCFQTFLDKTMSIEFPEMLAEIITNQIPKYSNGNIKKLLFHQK
Chain of Cytochrome P450 3A4 (Homo sapiens) (P08684 whole entry, looked up): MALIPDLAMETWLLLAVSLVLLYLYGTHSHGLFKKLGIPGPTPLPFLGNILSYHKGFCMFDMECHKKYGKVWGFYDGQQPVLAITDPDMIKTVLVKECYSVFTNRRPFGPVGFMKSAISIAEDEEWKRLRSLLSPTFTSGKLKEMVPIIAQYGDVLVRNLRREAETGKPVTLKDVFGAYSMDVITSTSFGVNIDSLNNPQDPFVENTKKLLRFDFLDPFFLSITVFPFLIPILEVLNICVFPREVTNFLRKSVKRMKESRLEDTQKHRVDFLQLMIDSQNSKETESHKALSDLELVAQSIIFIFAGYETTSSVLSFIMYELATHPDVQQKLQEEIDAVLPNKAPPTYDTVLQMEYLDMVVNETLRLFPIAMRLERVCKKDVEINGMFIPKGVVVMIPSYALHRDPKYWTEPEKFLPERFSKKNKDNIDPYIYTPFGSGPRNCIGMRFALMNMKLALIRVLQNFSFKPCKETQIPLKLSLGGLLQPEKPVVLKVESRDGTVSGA
Chain of 3',5'-cyclic-AMP phosphodiesterase 4B (Homo sapiens) (Q07343 whole entry, looked up): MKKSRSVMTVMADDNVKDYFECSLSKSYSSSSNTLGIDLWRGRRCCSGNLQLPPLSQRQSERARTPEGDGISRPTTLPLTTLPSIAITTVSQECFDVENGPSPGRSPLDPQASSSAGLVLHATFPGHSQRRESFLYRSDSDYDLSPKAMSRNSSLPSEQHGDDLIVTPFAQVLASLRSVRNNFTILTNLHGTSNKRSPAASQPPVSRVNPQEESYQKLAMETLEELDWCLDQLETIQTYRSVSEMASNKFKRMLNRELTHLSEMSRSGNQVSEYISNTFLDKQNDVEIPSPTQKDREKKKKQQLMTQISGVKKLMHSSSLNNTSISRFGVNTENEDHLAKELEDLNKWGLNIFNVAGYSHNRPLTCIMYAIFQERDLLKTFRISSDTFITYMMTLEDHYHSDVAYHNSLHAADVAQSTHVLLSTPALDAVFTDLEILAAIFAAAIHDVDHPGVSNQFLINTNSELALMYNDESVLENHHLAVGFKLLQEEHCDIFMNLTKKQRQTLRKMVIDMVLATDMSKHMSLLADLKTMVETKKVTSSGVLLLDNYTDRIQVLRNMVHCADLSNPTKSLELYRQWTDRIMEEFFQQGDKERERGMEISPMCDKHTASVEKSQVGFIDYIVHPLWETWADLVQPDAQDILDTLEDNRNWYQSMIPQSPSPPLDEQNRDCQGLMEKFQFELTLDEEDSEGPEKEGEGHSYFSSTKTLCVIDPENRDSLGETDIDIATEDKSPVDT
Chain of Cytochrome P450 2C9 (Homo sapiens) (P11712 whole entry, looked up): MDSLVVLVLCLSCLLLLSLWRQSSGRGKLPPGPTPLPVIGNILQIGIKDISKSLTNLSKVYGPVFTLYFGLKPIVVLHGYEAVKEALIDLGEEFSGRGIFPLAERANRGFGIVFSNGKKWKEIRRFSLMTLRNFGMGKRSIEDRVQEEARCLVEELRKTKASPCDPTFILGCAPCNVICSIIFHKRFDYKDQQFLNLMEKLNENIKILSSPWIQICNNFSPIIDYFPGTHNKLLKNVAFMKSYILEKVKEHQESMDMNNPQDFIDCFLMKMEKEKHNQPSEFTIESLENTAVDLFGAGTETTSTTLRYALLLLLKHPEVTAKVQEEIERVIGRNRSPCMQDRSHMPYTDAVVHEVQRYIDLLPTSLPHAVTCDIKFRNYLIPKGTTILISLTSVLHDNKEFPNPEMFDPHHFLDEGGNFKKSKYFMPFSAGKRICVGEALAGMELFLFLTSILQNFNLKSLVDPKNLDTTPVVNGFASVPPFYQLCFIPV

Turning to `CCNc1ncc2nc(-c3cn(C)c4ccccc34)c(=O)n(Cc3cccs3)c2n1`, the Potency was more than 11.4 µM in assay [1], 6.31 µM (active) in [3], more than 9.22 µM in assay [5] and more than 46 µM in [6]. Moreover, in assay [2], the activity change, negative = inhibition is -13.1%. In addition, in [4], the activity, negative = inhibition was 23.5%. Moreover, the Potency result in assay [7], in assay [8], in [9], in assay [10], in [11] and in assay [12] was “inactive” each time. Moreover, the outcome in [13] was inactive.
As to `CNc1ncnc2ccc(-c3cccc(OC)c3)cc12`, the Potency was more than 11.4 µM in assay [1]; 0.501 µM (active) in assay [3]; more than 46 µM in [5]; more than 46 µM in assay [6]; 0.501 µM (active) in assay [14]; 0.501 µM (active) in [9]. In addition, the Potency is 0.501 µM (active) in assay [10] and 0.282 µM (active) in assay [11]. For the same compound, in [2], the activity change, negative = inhibition was -19.8%. In addition, the activity, negative = inhibition in [4] is -20.2%. For the same compound, the Potency result in [7], in assay [8] and in [12] was “inactive” throughout. The outcome in assay [13] was inactive.
On to `COc1cccc(Cn2c(=O)cnc3cnc(OC)nc32)c1`, for which the Potency in assay [1] is more than 11.4 µM; in assay [3], 12.6 µM (active); in assay [5], more than 9.22 µM; in assay [6] it was more than 46 µM. The activity change, negative = inhibition in assay [2] was 17.7%; in [15], 20%. In addition, the Potency result in assay [7], in [8], in assay [16], in assay [9], in [10] and in assay [11] was “inactive” each time. Besides, in assay [12], the Potency entry was “inactive”. Moreover, in assay [13], the outcome was inactive.
`CC(=O)NCCNc1ncncc1-c1ccccc1CN(C)C`: the results for the Potency in [1], in assay [3] and in assay [6] were more than 11.4 µM, 25.1 µM (active) and more than 46 µM, respectively. In addition, the activity change, negative = inhibition is 1.84% in assay [2] and -2.17% in assay [15]. Moreover, in assay [4], the activity, negative = inhibition was 0.764%. The Potency result in assay [7], in [8], in assay [16], in assay [9], in assay [10] and in [11] was “inactive” throughout. The Potency entry in [12] was “inactive”. For the same compound, the result in assay [13] was inactive.
Turning to `CS(=O)(=O)Nc1cccc(-c2nccc(Nc3ccc(F)cc3)n2)c1`, the Potency was more than 11.4 µM in assay [1]; 0.126 µM (active) in [3]; more than 46 µM in [5]; more than 46 µM in assay [6]; 15.8 µM (active) in assay [9]; 10 µM (active) in assay [10]. Also, the Potency in assay [11] is 11.2 µM (active). The values for the activity change, negative = inhibition in [2] and in [15] were -12.6% and 2.44%, respectively. Also, the activity, negative = inhibition in assay [4] is -20.3%. Further, the Potency entry in [7], in [8] and in [16] was “inactive” in each case. The result in assay [13] was inactive.
`COc1ccccc1CNc1cc(-c2ccccc2C(F)(F)F)ncn1`: the Potency in assay [1] was more than 11.4 µM; in assay [3], 15.8 µM (active); in [6], more than 46 µM; in [18] it was 1 µM (active). Moreover, the activity change, negative = inhibition is -11.1% in assay [2], -8.05% in [15] and 8.84% [at 2.29 µM] in assay [14]. The activity, negative = inhibition in assay [4] was 9.59%. The Potency entry in assay [7], in [8], in assay [17], in [9], in assay [10] and in [11] was “inactive” throughout. Further, the Potency result in assay [12] is “inactive”. Also, the outcome in [13] was inactive.

These data come from PubChem BioAssay (NCATS).
